Measurements reported in PubChem BioAssay.
Active and inactive are the calls of the source.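 How the source made its calls, unless noted: active means inhibition at or above 50% at 10 µM; inactive means inhibition below 50%.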

Assays:
[1] = inhibitors of TNFa-induced NFkB p65 translocation, primary screen, imaging, HUVEC, MLSMR starter and 10KST1 sets (AID 438;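 active means inhibition above 20% together with a positive visual image hit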;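 further: compound added about 3h40 before a 20 min TNFalpha stimulation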;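 on inhibition: signal is the nuclear over cytoplasmic p65 intensity ratio per well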); details: HUVEC TNFa-induced p65 nuclear translocation; cell count: measured here: nuclei count (cytotoxicity indicator), at 2.08 µM unless noted; inhibition: at 2 µM, stronger effect = higher value unless noted
[2] = reduction of polyQ htt aggregates in cells – imaging, exon1htt(103Q)mCFP cells, high-content imaging, primary screen (AID 483;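 active means visual image review flags a hit and inhibition of aggregation exceeds 20%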;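 further: compound exposure lasted 3 days before fixation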;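 on nuclei count: percent of the per-plate median nuclei count of sample wells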); details: exon1htt(103Q)mCFP cell line, aggregate imaging, at 2 µM; inhibition of aggregation: stronger effect = higher value; nuclei count: measured here: cell count, toxicity
[3] = endothelial E-selectin expression blockers – imaging, HUVEC, immunofluorescence, MLSMR starter and 10KST1 sets, primary screen (AID 487;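 active means visually confirmed hit in the image check and inhibition above 20%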;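 on inhibition: signal is fraction of cell area covered by stained E-selectin grains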;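 on nuclei count: 100% = median nuclei count of all wells on the same plate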); details: HUVEC TNFalpha-induced E-selectin immunofluorescence imaging, at 2 µM; inhibition: stronger effect = higher value; nuclei count: measured here: cell number, toxicity
[4] = biological target: Voltage-gated potassium channel subunit beta-2 (Rattus norvegicus) (UniProt P62483); test: inhibitors of rat Kvbeta2 reductase activity – biochemical, NADPH fluorescence, primary screen (AID 622;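 active means fluorescence slope higher than the sample average by over 3 SD, cut at about -0.22 in these data, passing the limit was not always enough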;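 further: slope of raw intensity against log time taken from 70 to 1610 s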); details: recombinant KvBeta, 4-cyanobenzaldehyde reduction, at 10 µM, stronger effect = higher value
[5] = biological target: Voltage-gated potassium channel subunit beta-2 (Rattus norvegicus) (UniProt P62483); test: enhancers of rat Kvbeta2 NADPH turnover – biochemical, NADPH fluorescence, primary screen (AID 623;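 active means NADPH fluorescence slope more negative than the mean of all samples by about 3 SD, 99.7% confidence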;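 further: fluorescence intensity change per second fitted from 20 to 320 s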); details: Recombinant KvBeta, NADPH fluorescence decrease slope, 10 min; at 10 µM; stronger effect = lower value
[6] = biological target: Alpha-2C adrenergic receptor (Homo sapiens) (UniProt P18825); test: compounds altering alpha2C-coupled GIRK flux – cell-based, HEK293 alpha2C/GIRK1/2, thallium flux, primary screen (AID 624;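 active means fluorescence slope after compound addition differing from the mean of all screened samples at 99.7% confidence, in either direction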;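 further: slope of fluorescence ratio to pre-addition baseline per second over 15 to 24 s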); details: thallium flux BTC fluorescence, at 10 µM, actives lie on both sides
[7] = blockers of RIG-like receptor reporter activation – cell-based, Sendai virus stimulus, luciferase, 10K MLSCN set, TLR/RLR signaling modifier project, primary screen (AID 602276); details: HEK293 RL24 IRF3 luciferase reporter, at 10 µM, stronger effect = higher value;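 further: firefly luciferase from ISG56 promoter only with Renilla not read in this screen; 0% = Sendai virus plus DMSO and 100% = medium plus DMSO without virus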
[8] = TLR3 IRF3 reporter activation blockers – cell-based, poly I:C stimulus, luciferase, 10K MLSCN set, primary screen (AID 602277;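 active means inhibition of the reporter signal at or above 50%; inactive means inhibition below 50%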); details: HEK293-TLR3 RL24 IRF3 luciferase reporter, at 10 µM, stronger effect = higher value

Sequence of Voltage-gated potassium channel subunit beta-2 (Rattus norvegicus) (P62483 whole entry, looked up): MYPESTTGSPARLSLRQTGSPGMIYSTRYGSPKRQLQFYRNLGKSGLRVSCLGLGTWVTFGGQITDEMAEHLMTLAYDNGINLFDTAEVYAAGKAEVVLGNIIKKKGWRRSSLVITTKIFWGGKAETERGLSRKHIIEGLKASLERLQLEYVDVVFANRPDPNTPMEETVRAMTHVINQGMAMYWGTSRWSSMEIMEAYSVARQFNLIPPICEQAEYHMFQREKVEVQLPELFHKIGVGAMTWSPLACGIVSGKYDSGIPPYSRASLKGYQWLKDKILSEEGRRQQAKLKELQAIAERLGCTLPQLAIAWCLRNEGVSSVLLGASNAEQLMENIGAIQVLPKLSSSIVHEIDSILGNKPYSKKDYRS
Sequence of Alpha-2C adrenergic receptor (Homo sapiens) (P18825 whole entry, looked up): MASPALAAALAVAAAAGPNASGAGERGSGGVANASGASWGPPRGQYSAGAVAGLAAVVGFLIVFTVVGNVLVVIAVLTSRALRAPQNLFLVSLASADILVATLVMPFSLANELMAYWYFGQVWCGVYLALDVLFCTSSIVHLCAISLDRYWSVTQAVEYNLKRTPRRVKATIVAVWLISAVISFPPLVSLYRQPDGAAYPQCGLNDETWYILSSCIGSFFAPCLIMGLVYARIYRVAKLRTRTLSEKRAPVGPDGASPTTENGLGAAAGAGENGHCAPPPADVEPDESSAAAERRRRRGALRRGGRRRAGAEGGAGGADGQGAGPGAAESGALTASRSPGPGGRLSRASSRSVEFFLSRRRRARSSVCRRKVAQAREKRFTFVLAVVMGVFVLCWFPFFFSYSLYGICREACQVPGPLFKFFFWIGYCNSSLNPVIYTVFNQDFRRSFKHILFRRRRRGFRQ

Row | SMILES | cell count [1] | inhibition [1] | inhibition of aggregation [2] | nuclei count [2] | inhibition [3] | nuclei count [3] | fluorescence slope [4] | NADPH fluorescence slope [5] | slope [6] | inhibition [7] | inhibition [8]
1 | Cc1ccc(OCC(=O)NCCN2CCN(C(=O)COc3ccc(C)cc3)CC2)cc1 | 635 | -0.2% (inactive) | 9.1% (inactive) | 94.7% | -103% (inactive) | 103% | -0.611 (inactive) | -2.9e-05 (inactive) | 0.00522 (inactive) | -9.99% (inactive) | -18.3% (inactive)
2 | CCCCNC(=O)c1c(N)n(CCCOC)c2nc3ccccc3nc12 | 447 | 14.6% (inactive) | 16.7% (inactive) | 95% | 0.8% (inactive) | 111% | -0.245 (inactive) | -2.4e-06 (inactive) | 0.00654 (inactive) | -5.16% (inactive) | -28.3% (inactive)
3 | CC(C)OCCCNC(=O)c1c(N)n(CC2CCCO2)c2nc3ccccc3nc12 (stereo unspecified) | 430 | -6.7% (inactive) | -14.6% (inactive) | 75% | -83% (inactive) | 196% | -0.0369 (inactive) | 2e-05 (inactive) | 0.00623 (inactive) | 11.4% (inactive) | 19.9% (inactive)
4 | CCCCn1c(C)c(C(=O)OCC)c2c(CN3CCOCC3)c(O)ccc21 | 702 | 0.6% (inactive) | -0.7% (inactive) | 82.8% | -44.3% (inactive) | 100% | -0.373 (inactive) | -2.7e-05 (inactive) | 0.00475 (inactive) | 11.9% (inactive) | 19.2% (inactive)
5 | CCC(=NCCCN1CCOCC1)c1c(O)n(Cc2ccccc2)c(=O)[nH]c1=O | 481 | 0.8% (inactive) | 8.2% (inactive) | 101% | -36.6% (inactive) | 167% | -0.629 (inactive) | -2.2e-05 (inactive) | 0.00745 (inactive) | -4.98% (inactive) | 1.2% (inactive)
6 | CC#CP(=O)(OCC)C(O)(c1ccccc1)C(F)(F)F (stereo unspecified) | 621 | 12.5% (inactive) | 4.9% (inactive) | 90.8% | -29.4% (inactive) | 110% | -0.621 (inactive) | 5.6e-07 (inactive) | 0.0037 (inactive) | 15% (inactive) | 23.4% (inactive)
7 | CC1=C(C(=O)N2CCC3(CC2)OCCO3)C2(CCC(C)CC2)OC1=O (stereo unspecified) | 651 | -25.5% (inactive) | 3.3% (inactive) | 104% | -0.9% (inactive) | 103% | -0.377 (inactive) | -4.4e-05 (inactive) | 0.00593 (inactive) | 7.64% (inactive) | 31.1% (inactive)
8 | CC1(C)Cc2c(sc3c2C(=O)NC(c2cccnc2)N3)CO1 (stereo unspecified) | 328 | 6.5% (inactive) | 6% (inactive) | 98.3% | 4.5% (inactive) | 106% | -0.584 (inactive) | -3.1e-05 (inactive) | 0.00356 (inactive) | 3.52% (inactive) | 5.63% (inactive)
9 | O=C(C(Cc1ccccc1)NS(=O)(=O)c1ccc(F)cc1)N1CCC2(CC1)OCCO2 (stereo unspecified) | 381 | -11.2% (inactive) | -7% (inactive) | 99.8% | -43.8% (inactive) | 122% | -0.437 (inactive) | 8.6e-06 (inactive) | 0.00508 (inactive) | 11.2% (inactive) | 37.1% (inactive)
10 | CCn1nc(-c2ccccc2)nc2c(=O)n(C)c(=O)nc1-2 | 367 | -31.1% (inactive) | -8.2% (inactive) | 86% | -133% (inactive) | 109% | -0.457 (inactive) | 1.4e-06 (inactive) | -0.00207 (active) | -39.4% (inactive) | 94.3% (active)
11 | Cc1ccc(C)c(NC2=NCCCS2)c1 | 304 | 9.3% (inactive) | 15.3% (inactive) | 92.5% | -82.5% (inactive) | 91% | -0.566 (inactive) | 9.6e-06 (inactive) | 0.00513 (inactive) | 17.2% (inactive) | 22% (inactive)
12 | O=P(OCC(F)(F)C(F)F)(N1CCCCC1)N1CCCCC1 | 336 | -10.1% (inactive) | -9.4% (inactive) | 121% | -152% (inactive) | 134% | -0.5 (inactive) | 2.3e-05 (inactive) | 0.00426 (inactive) | 7.79% (inactive) | 9.95% (inactive)
13 | O=C(NCc1ccccn1)c1ccccc1Cl | 627 | -0.6% (inactive) | 2.9% (inactive) | 111% | -26.1% (inactive) | 92.5% | -0.532 (inactive) | -5.9e-05 (inactive) | 0.00536 (inactive) | 10.8% (inactive) | 10.8% (inactive)
14 | CN1C(=O)C(Cc2cccc3ccccc23)C(=O)N(C)C1=O | 393 | 6.3% (inactive) | -7.2% (inactive) | 108% | -57.4% (inactive) | 125% | -0.47 (inactive) | -4.8e-05 (inactive) | 0.00658 (inactive) | 2.57% (inactive) | 32.2% (inactive)
15 | N=C(N)c1c(O)n(C2CCCCC2)c(=O)n(C2CCCCC2)c1=O | 460 | -13.4% (inactive) | -10.9% (inactive) | 102% | -11% (inactive) | 89.8% | -0.502 (inactive) | -1.1e-05 (inactive) | 0.00599 (inactive) | 16.7% (inactive) | 31.3% (inactive)
16 | O=C(CCCOc1ccc(Cl)cc1Cl)N1CCC2(CC1)OCCO2 | 751 | -20.4% (inactive) | -14.9% (inactive) | 114% | -51.1% (inactive) | 102% | -0.365 (inactive) | -4.9e-05 (inactive) | 0.0028 (inactive) | -4.5% (inactive) | -38.8% (inactive)
17 | Cc1ccnc(-n2c(-c3ccco3)nc3ccccc3c2=O)c1 | 445 | 10.2% (inactive) | -19.2% (inactive) | 115% | -4.3% (inactive) | 106% | -0.508 (inactive) | -3.8e-05 (inactive) | 0.0068 (inactive) | 6.03% (inactive) | -0.166% (inactive)
18 | C=CCn1c(O)c(C(C)=NCc2cccnc2)c(=O)[nH]c1=O | 364 | -1% (inactive) | 15.3% (inactive) | 96% | -99.8% (inactive) | 162% | -0.429 (inactive) | -4.2e-05 (inactive) | 0.00457 (inactive) | 9.61% (inactive) | 32.6% (inactive)
19 | Cc1nn(-c2ccccc2)c2c1CC1(C(=O)N(C)C(=O)N(C)C1=O)C1CCCCN21 (stereo unspecified) | 438 | -14.2% (inactive) | 26.9% (inactive) | 65.3% | -8.8% (inactive) | 101% | -0.509 (inactive) | -2.5e-05 (inactive) | 0.00545 (inactive) | -9.7% (inactive) | 28.2% (inactive)
20 | CC(=NCCCO)c1c(O)n(Cc2ccccc2)c(=O)[nH]c1=O | 374 | -1.2% (inactive) | -15.8% (inactive) | 113% | -197% (inactive) | 130% | -0.384 (inactive) | -3.6e-05 (inactive) | 0.00369 (inactive) | 13% (inactive) | 11% (inactive)
21 | O=C(c1sc2ccccc2c1Cl)N1CCC2(CC1)OCCO2 | 388 | 2.5% (inactive) | -5.9% (inactive) | 107% | -59.7% (inactive) | 105% | -0.405 (inactive) | 3e-05 (inactive) | 0.00266 (inactive) | -10.2% (inactive) | -29.6% (inactive)
